Data on 23 sequences can be found in the OligoGym collection.
Note: reference of the scale not given here.

One assay concerns the target DIRAS3. In words: pooled miR-30 sensor sort-seq; sequence = guide strand. The settings on record: shRNA.
TATACGTATTGACAACATGGAT displayed a sensor-assay potency score (higher = more potent) of -1.16.

On to TTACAGTCCAAACAACAGCACA, for which the sensor-assay potency score (higher = more potent) was -1.35.

In turn, TAACATAGTGAAATGAGTCCAC gave a sensor-assay potency score (higher = more potent) of 0.953.

Turning to TTCCACTCCATCGCACAGGTGG, the sensor-assay potency score (higher = more potent) was -0.748.

TTGTTACCTTTGATCTTGCAGA displayed a sensor-assay potency score (higher = more potent) of -0.643.

Consider TTGCCGTCGCCACTCTTGCTGT, for which the sensor-assay potency score (higher = more potent) was -1.2.

Regarding TACTTTAAATACATCATGCTAC, the sensor-assay potency score (higher = more potent) was -0.338.

In the case of TACATCATGCTACATTTTGTTC, the sensor-assay potency score (higher = more potent) is -1.42.

Sequence TTTAAATACATCATGCTACATT had a sensor-assay potency score (higher = more potent) of -0.644.

TAATCTCTGATCTTCCTGTGGG gave a sensor-assay potency score (higher = more potent) of 0.371.

As for TTGTCAAGCAGCTTCTCAGTGG, the sensor-assay potency score (higher = more potent) is -0.353.

For another assay, the target named is DLAT. The description is as above. Particulars: shRNA.
Turning to TTTAAATCTGTTACTTCGGTTG, the sensor-assay potency score (higher = more potent) is -0.374.

Consider TTCATTATCTGCAGGGACCAGT, for which the sensor-assay potency score (higher = more potent) was -0.346.

The sequence TTTGTCTTATAACTGTGTCCAT returned a sensor-assay potency score (higher = more potent) of -0.255.

Turning to TTGATTGCATTAATCGCTGTGC, the sensor-assay potency score (higher = more potent) stood at 0.199.

With TTTTAAATCTGTTACTTCGGTT, the sensor-assay potency score (higher = more potent) is -0.836.

In turn, TAGAAAGGTAATAATGAGGTAT displayed a sensor-assay potency score (higher = more potent) of -0.0638.

In the case of TTGTCTTATAACTGTGTCCATC, the sensor-assay potency score (higher = more potent) is -1.31.

TTCTCCCATATTTACATCGATA returned a sensor-assay potency score (higher = more potent) of -1.59.

TAATCGCTGTGCAATAACCCGA returned a sensor-assay potency score (higher = more potent) of -0.457.

TTCTCTACTGCCAACTTCTTTG: the sensor-assay potency score (higher = more potent) is -0.772.

TTTGATTGCATTAATCGCTGTG registered a sensor-assay potency score (higher = more potent) of 0.738.

The sequence TTTCTCTACTGCCAACTTCTTT returned a sensor-assay potency score (higher = more potent) of -1.09.
